Assay results published in article PMC5540273 (PLoS ONE, 2017).

test system: ULK3; settings: concentration: 1 μM, replicates: in singlicate; n = 1
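Note: KINOMEscan kinase panel screen.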

SMILES | %Inh
COc1cccc(CC(=O)N2CCc3cc(-c4cn(C)c5ncnc(N)c45)ccc32)c1 [GSK2608899] | 17%
COC(=O)Nc1nc2cc(Oc3ccc(NC(=O)Nc4cccc(SC)c4)cc3)ccc2[nH]1.Cl [GW697999] | 21%
Cc1ccc(O)cc1Nc1ccnc2cc(-c3ccc(CN4CCCCC4)o3)ccc12 [GW557777] | 0%
CN(c1ccc2c(c1)nc(NCc1ccccc1)n2C)c1ccnc(Nc2ccc(CS(C)(=O)=O)cc2)n1.Cl [GW811603] | 9%
COc1cccc(C2=C(Nc3cccc(O)c3)C(=O)NC2=O)c1 [SB-390771] | 23%
CC(C)NCC(Cc1ccccc1)NC(=O)c1cc(Br)c(-c2ccnc3[nH]ccc23)s1.Cl.Cl (stereo not drawn) [GSK1383281] | 1%
Cc1ccc(O)cc1Nc1ccnc2ccc(C(C)(C)C)cc12 [GW856805] | 51%
NCCC(NC(=O)c1cc(Br)c(-c2ccnc3[nH]ccc23)s1)c1ccccc1.O=C(O)C(F)(F)F.O=C(O)C(F)(F)F (stereo not drawn) [GSK1307810] | 16%
COc1ccc(C2=C(Nc3cccc(O)c3)C(=O)NC2=O)cc1 [SB-390766] | 25%
O=C(O)C(F)(F)F.O=c1[nH]ccc2nc(N[C@@H]3CCNC3)nc(Nc3cc(Cl)cc(Cl)c3)c12 [GSK2188764] | 97.4%
Cc1ccc(C)c(NC(=O)Nc2ccc(C)c(-c3ccc(C(=O)Nc4ccncc4)cc3)c2)c1 [GSK1398473] | 15%
Cn1cc(-c2ccc3c(c2)CCN3C(=O)Cc2cc(F)cc(F)c2F)c2c(N)ncnc21 [GSK2634140] | 4%
N#Cc1cnc2cc(-c3cnc(CNCCN4CCOCC4)s3)ccc2c1Nc1ccc(Oc2ccccc2)cc1 [GW664114] | 48%
CN1CCN(Cc2ccc(NC(=O)Nc3ccc(N(C)c4ccnc(Nc5ccc(CS(C)(=O)=O)cc5)n4)cc3)cc2)CC1.Cl [GW827654] | 95.9%
Fc1cc(Cl)ccc1Nc1ccnc2cc(-c3ccc(CN4CCOCC4)o3)ccc12 [GW560109] | 34%
Cl.N#CCc1ccc(Nc2nccc(Nc3ccc(Oc4ccccc4)cc3)n2)cc1 [GW639905] | 15%
CN(c1ccc(F)c(NC(=O)c2cccc(OC(C)(C)C#N)c2Cl)c1)c1ccc2nc(NC(=O)C3CC3)sc2n1 | 4%
CN(C)c1ncnc2nc[nH]c12 [SKF-31736] | 21%
O=C(Nc1c(F)cccc1F)c1cc(C(=O)c2ccccc2F)c[nH]1 [GSK1326180] | 2%
Nc1ncc(-c2ccc3nccc(-c4ccncc4)c3c2)cc1S(=O)(=O)N1CCCCC1 [GSK1693850] | 10%
Fc1cc(Cl)ccc1Nc1ccnc2cc(-c3ccc(CN4CCSCC4)o3)ccc12 [GW560106] | 15%
CS(=O)(=O)c1cccc(CNc2nc(Nc3ccc4c(c3)CCC(=O)N4)ncc2C(F)(F)F)c1 | 66%
COC(=O)Nc1nc2ccc(Oc3ccc(CC(=O)Nc4cc(C(F)(F)F)ccc4F)cc3)cc2[nH]1 [GW680903] | 0%
Cl.Cl.NC(CNC(=O)c1cc(Br)c(-c2ccnc3[nH]ccc23)s1)c1ccccc1 (stereo not drawn) [GSK1322949] | 8%
